Most compounds without a hit are left out; they make up all but 2.7% or so of the library.
BRCA1 expr up: increases BRCA1 expression | MCF7-BRCA1-FFLuc reporter, luminescence, 48 h; response scale: scaled: vehicle 0%, 10 µM genistein 100% | Potency, µM (series often up to 46.1 µM), hits mostly activators | 380,000 compounds, 1.1% hits; also: nearly all actives have a fitted effect of over 80% in size
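Luminescence from a BRCA1-driven firefly luciferase in MCF7 cells was read after 48 h compound exposure at 37 C. Data normalized against DMSO and a 10microM genistein activation control, then curve-fitted across the titration.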
Integrin act MD: activators of alpha7 integrin expression for muscular dystrophy; alpha7betagal myoblasts, beta-gal FDG fluorescence, 48 h; 350,000 compounds, 0.064% hits; Potency, µM (doses to about 38.3 µM), actives largely listed as activators; also: nearly all actives have a fitted effect of over 60% in size
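alpha7betagal+/- myoblasts (passage 13, 250/well) treated 48 h at 37C with compounds at 1:260 dilution of DMSO stock. Lysed, then beta-galactosidase activity read as FDG fluorescence (ex 480/em 540) after 30 min, with pre-read for autofluorescence.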
HEK293 tox: cytotoxic in the GLP-1 receptor inverse agonist counter-screen. HEK293 cAMP-luciferase reporter cells, luminescence, 24 h. Potency, µM (series often up to 38.3 µM), hits mostly inhibitors. 410,000 compounds, 0.13% hits. AID 624418;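 also: loss of luciferase light is scored as toxicity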
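MLSMR compounds, 24 hr on cells at 37 deg C/5% CO2; luminescence after luciferase reagent (12 min RT). Inhibition counted as the undesired cytotoxic outcome.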
GLP1R ag: activates the human GLP-1 receptor; 380,000 compounds, 0.007% hits; AID 624172; Potency, µM (series often up to 45.6 µM), most hits filed as activators; HEK293 GLP-1R CRE-luciferase, luminescence, 4-6 h; cells express a hypersensitive GLP-1R form
Target sequence (P43220 whole entry, looked up): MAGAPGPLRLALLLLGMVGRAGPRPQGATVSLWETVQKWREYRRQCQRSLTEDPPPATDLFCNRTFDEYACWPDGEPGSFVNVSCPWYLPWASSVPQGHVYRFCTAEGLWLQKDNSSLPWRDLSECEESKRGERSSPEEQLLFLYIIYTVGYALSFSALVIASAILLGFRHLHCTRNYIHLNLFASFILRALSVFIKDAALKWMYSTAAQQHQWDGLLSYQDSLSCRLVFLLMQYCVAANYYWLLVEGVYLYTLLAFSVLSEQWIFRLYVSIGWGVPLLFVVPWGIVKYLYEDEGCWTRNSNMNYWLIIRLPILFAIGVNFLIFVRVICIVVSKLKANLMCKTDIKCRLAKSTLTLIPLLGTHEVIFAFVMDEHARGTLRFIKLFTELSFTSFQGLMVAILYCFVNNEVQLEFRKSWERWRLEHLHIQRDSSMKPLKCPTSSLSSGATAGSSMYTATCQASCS
GLP-1R inv ag: inverse agonists of human GLP-1 receptor; P43220; HEK293 GLP-1R CRE-luciferase, luminescence, 24 h; GLP-1R form is constitutively active; AID 624417; Potency, µM (titrated, usually from 38.3 µM), most hits filed as inhibitors; 410,000 compounds, 1.6% hits; also: nearly all actives have a fitted effect of over 55% in size
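Seeding at 200 cells/uL, 12 h culture, 24 hr compound treatment, then luciferase reagent and a luminescence read; cells are HEK293 stably expressing a constitutively active GLP-1R plus cAMP-responsive luciferase.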
Each line names hits and unclear results; the compound was inactive in the other large screens; ! = not confirmed by another sample. Calls follow the shape of the dose curve; as a rule, active = well fitted curve in the direction sought with a large enough effect; inconclusive = small, poorly fitted or top-dose-only effect, or another doubt; inactive = no such curve, though single readings can be large; an effect the other way counts as inactive or inconclusive.

COc1cc(NC(=O)CC(C)S(=O)(=O)c2ccc3c(c2)CCN3C(C)=O)cc(OC)c1OC (configuration not stated)	none (no result: Integrin act MD)
COc1ccc(CCNC(=O)c2cc(Nc3ccccc3)nc3ccccc23)cc1OC	none (no result: BRCA1 expr up, Integrin act MD, GLP1R ag)
c1ccc(-c2nnc(-c3ccccc3)o2)cc1	none
O=C(Cc1ccc(Br)cc1)N1CCc2ccccc2C1	BRCA1 expr up 10µM, Integrin act MD inconclusive, GLP-1R inv ag inconclusive
C#CCn1c(C)cc(C)c(S(=O)(=O)c2ccccc2)c1=O	BRCA1 expr up 13µM
Cc1ccc(/C=C/c2onc(C)c2S(=O)(=O)N2CCC(C(=O)NCc3ccc(OC(C)C)cc3)CC2)cc1	none (no result: BRCA1 expr up, Integrin act MD, GLP1R ag)
C=CCN1C(=O)/C(=C\c2ccc(Cl)cc2)N=C1SCC(=O)NC1CCCCC1	none
COc1cccc(NC(=O)CN2C(=O)C(c3ccc(C)cc3)=NC23CCCCCC3)c1	GLP-1R inv ag inconclusive
CC1CCCCN1S(=O)(=O)c1ccc2[nH]c(=O)cc(C(=O)NCCc3ccc(Cl)cc3)c2c1 (configuration not stated)	none (no result: BRCA1 expr up, Integrin act MD, GLP1R ag)
CC(=O)N(c1ccccc1)C1CC(C)N(C(=O)c2ccccc2)c2ccccc21 (configuration not stated)	none
Cc1nc2ccc3nc(NC(=O)c4ccc5c(c4)OCCO5)sc3c2s1	BRCA1 expr up 8.9µM!
Cc1cccc(NC(=O)C(c2ccccc2Cl)N2CCOCC2)c1 (configuration not stated)	GLP-1R inv ag inconclusive
CCN(CC)c1ccc(C(=O)OCC(=O)N2CCCC2)cc1	none
CC(/C=N/N1CCN(c2ccccn2)CC1)=C\c1ccccc1	BRCA1 expr up inconclusive
CC(C)NC(=S)NN(c1ccccc1)c1ccccc1	GLP-1R inv ag 11µM
CCOC(=O)c1c(NC(=O)C(C)NCc2ccco2)sc2c1CCC(C)C2 (configuration not stated)	HEK293 tox inconclusive, GLP-1R inv ag 4µM
Fc1ccccc1COc1ccc(/C=N/n2cnnc2)cc1	BRCA1 expr up 10µM
Cc1ccccc1NC(=O)CSc1nc2ccccc2c2nc(CCn3c(C)nc4ccccc43)nn12	none (no result: BRCA1 expr up, Integrin act MD, GLP1R ag)
COc1cc(-c2nnc(SCC(=O)N3CCOCC3)o2)cc(OC)c1OC	none
COc1ccccc1NC(=O)C1=C(C)Nc2nc(SCC(=O)c3ccc(C)cc3)nn2C1c1ccc(F)cc1 (configuration not stated)	none (no result: BRCA1 expr up, Integrin act MD, GLP1R ag)
CN(C)C(CNC(=O)c1ccc(Cl)c(S(=O)(=O)N2CCCCCC2)c1)c1ccccc1 (configuration not stated)	GLP-1R inv ag 7.9µM
Cc1cccc(C(=O)OCC(=O)N2CCCCCC2)c1C	BRCA1 expr up 5.6µM, GLP-1R inv ag inconclusive
Cc1ccc(/C=N/N2CCN(c3ccccc3)CC2)cc1	BRCA1 expr up 13µM
CC1(C)C(=O)N(OCc2ccccc2)C(C)(C)C(=O)N1OCc1ccccc1	GLP-1R inv ag 10µM
COc1ccc(/C=N\n2nnc3ccccc32)cc1	BRCA1 expr up inconclusive, GLP-1R inv ag 5.6µM
Oc1ccc(-c2nnc(SCC3CCCCC3)o2)cc1	BRCA1 expr up 6.3µM, HEK293 tox inconclusive, GLP-1R inv ag inconclusive
CN(C)S(=O)(=O)c1cccc(NC(=S)NC23CC4CC(CC(C4)C2)C3)c1	GLP-1R inv ag 7.9µM
CCN(CC)S(=O)(=O)c1cccc(NC(=O)CCNC(=O)c2ccc([N+](=O)[O-])cc2)c1	none
O=C(NCCN1CCOCC1)c1ccc(Cl)c(S(=O)(=O)N2CCCCC2)c1	none
CCC(C)Cn1cnc2c(SCc3ccccc3F)nc(N)nc21 (configuration not stated)	GLP-1R inv ag inconclusive
COc1cc(NC(=O)[C@@H](NC(=O)N2CCn3c2nc2ccccc23)C(C)C)cc(OC)c1	HEK293 tox inconclusive, GLP-1R inv ag 10µM
CCc1ccc(CNCc2c(C(=O)O)c(C)n(Cc3c(F)cccc3Cl)c2C)cc1	none (no result: BRCA1 expr up, Integrin act MD, GLP1R ag)
O=c1c(N2CCN(c3cccc(C(F)(F)F)c3)CC2)csc2ccccc12	none (no result: Integrin act MD)
COc1cc(/C=C/C(=O)NCc2ccccn2)cc(OC)c1OC	none
COc1ccccc1N1CCN(S(=O)(=O)c2cc(-c3cc(C)no3)ccc2C(C)C)CC1	GLP-1R inv ag 1µM
CCn1cc2nc(SCc3ccc(C)cc3)n(CCc3ccccc3)c(=O)c2n1	GLP-1R inv ag inconclusive (no result: Integrin act MD, GLP1R ag)
Cc1ccc(NC(=O)c2cc(S(=O)(=O)N3CCCC(C)C3)cn2C)c(Br)c1 (configuration not stated)	GLP-1R inv ag inconclusive (no result: Integrin act MD)
Cc1ccc(N(Cc2cc(=O)[nH]c3ccccc23)C(=O)CCl)c(C)c1	GLP-1R inv ag 5.6µM
O=C(O)c1ccc(-n2ncc3c2/C(=C/c2cccc([N+](=O)[O-])c2)CC3)cc1	BRCA1 expr up 6.3µM, Integrin act MD inconclusive
Cc1ccc(NC(=S)NC(NC(=O)c2ccccc2)C(Cl)(Cl)Cl)c(C)c1 (configuration not stated)	HEK293 tox inconclusive, GLP-1R inv ag 3.55µM
C[C@@H]1CCCCO[C@@H](CN(C)Cc2ccc(Cl)c(Cl)c2)[C@@H](C)CN([C@H](C)CO)C(=O)c2cc(NC(=O)CCC(F)(F)F)ccc2O1	GLP-1R inv ag 2.8µM
O=C(Nc1ccccc1)c1cc(C2CCCCN2C(=O)CCCc2ccccc2)on1 (configuration not stated)	GLP-1R inv ag inconclusive (no result: Integrin act MD)
CN1CCC(n2[nH]c(-c3ccccc3)c(Cc3ccccc3)c2=O)CC1	GLP-1R inv ag 11.2µM
CCN(CC)C(=O)c1sc(NC(=O)c2ccc3c(c2)OCO3)c(C(N)=O)c1C	BRCA1 expr up 11µM
CCOc1ccc(CC(=O)Nc2c(C(=O)c3ccccc3)oc3ccc(Cl)cc23)cc1OCC	none (no result: Integrin act MD)
O=[N+]([O-])c1ncccc1OCc1ccc(Cl)c(Cl)c1	BRCA1 expr up 7.1µM, GLP-1R inv ag inconclusive
O=C(c1ccc2c3n(nc2c1)-c1ccc(Cl)cc1CO3)N1CCOCC1	BRCA1 expr up 6.31µM, Integrin act MD inconclusive
COc1ccc(CNC(=O)[C@H](CCSC)NC(=O)N2CCn3c2nc2ccccc23)cc1	GLP-1R inv ag 5.01µM
COC(=O)N/N=C/c1cn(CCOc2ccccc2)c2ccccc12	GLP-1R inv ag inconclusive
Cc1cccc(Cn2cc3c(=O)n(CC(=O)Nc4cccc(C)c4C)nc-3c3cc(F)ccc32)c1	none (no result: BRCA1 expr up, Integrin act MD, GLP1R ag)
CCN(Cc1ccccc1)c1ccccc1	none (no result: Integrin act MD)
O=C(Nc1ccc(Cl)cc1)NC1CCCC1Cc1ccco1 (configuration not stated)	GLP-1R inv ag 5.6µM
Cc1cc(C)nc(SCC(=O)N2CCc3ccccc32)n1	BRCA1 expr up 5.6µM
Cc1cc(C)nc(NC(=O)c2cccc(Br)c2)n1	none
Cc1cccc(Cn2nc(C(C)(C)C)cc2C(=O)Nc2ccc(F)cc2)c1	HEK293 tox inconclusive, GLP-1R inv ag 5.01µM
CCc1ccc(OCC(=O)O/N=C(\N)c2ccccn2)cc1	BRCA1 expr up inconclusive, GLP-1R inv ag inconclusive
CCN(CC)c1nc(-c2ccccn2)nc(-c2ccccc2)c1C#N	HEK293 tox inconclusive, GLP-1R inv ag 13µM
